Compound activity as filed in PubChem.
YB-1 expression – YB-1 expression inhibition; U2OS, qRT-PCR YB-1 vs CDIP delta delta Cp, 16 h; hits give high values; zero = DMSO, each unit about twofold; delta delta Cp (YB-1 minus CDIP) (concentration not given with the values); 30,000 compounds, 0.37% hits; AID 434959;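 active = delta delta Cp rounded down to an integer at or above 3, about 3 SD of DMSO wells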;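 also: higher means less YB-1 transcript or more CDIP transcript relative to DMSO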
NOMO-1 viab – STK33 inhibitor candidate reducing NOMO-1 cell viability. NOMO-1 AML viability, CellTiter-Glo luminescence, 72 h. inhibition, % (no concentration beside the values). 37,000 compounds, 7.5% hits. AID 2330; in the data active = inhibition above about 80%; inconclusive = no clear call, values can overlap the other calls
PD-1 reversal – reversal of PD-1 mediated T-cell inhibition; activation, % (concentration not given with the values); 29,000 tested, under 10 active; AID 2316; primary human CD4 T cells, PD-L1 beads, CellTiter-Glo 96 h; call rule not given here
U2OS ROS induce – inducers of reactive oxygen species in cancer cells | U2OS ROS induction, H2DCF-DA fluorescence | 46,000 compounds, 2% hits | ROS induction (% of piperlongumine), % at 10 µM | AID 624156; in the data active = ROS induction above about 79%, passing the limit was not always enough; inconclusive = no clear call, values can overlap the other calls
Each line names hits and unclear results; the compound was inactive in the other large screens. The full list was thinned out, with hits kept by preference.

CC(C)n1nnc2c(=O)oc3ccccc3c21	U2OS ROS induce 79.4 (no result: YB-1 expression, NOMO-1 viab, PD-1 reversal)
CCc1cc(C(c2ccc(Cl)cc2)N2CCN(CCO)CC2)c(NC(=O)c2ccccc2)s1 (configuration not stated)	NOMO-1 viab 117, U2OS ROS induce 89
C=C1C(=O)O[C@H]2[C@H]1C[C@H](OC(=O)/C(C)=C\C)/C(C)=C\CC[C@@]1(C)O[C@@H]21	NOMO-1 viab 120.9, U2OS ROS induce 138.8
Cc1ccc(-c2nn(CC(=O)Nc3ccc(C)cc3C)c(=O)c3ccccc23)cc1	NOMO-1 viab 111 (no result: YB-1 expression)
O=c1c(C=Nc2ccccc2)c(Nc2ccccc2)[nH]n1-c1ccccc1	NOMO-1 viab 102.1
C[C@@H]1CN([C@@H](C)CO)C(=O)c2cc(NS(=O)(=O)c3ccc(Cl)cc3)ccc2O[C@H]1CN(C)Cc1ccc(C(=O)Nc2ccccc2N)cc1	NOMO-1 viab inconclusive
COc1ccc(-n2ncc(C(=O)NCc3ccc(-c4cccs4)cc3)c2C)cc1	none (no result: YB-1 expression, NOMO-1 viab, PD-1 reversal)
O=C(Cc1ccc(-n2c(=S)[nH]c3ccccc3c2=O)cc1)N1CCCC1	none (no result: YB-1 expression, NOMO-1 viab, PD-1 reversal)
Cc1cccc(NC(=O)c2ccccc2NC(=O)COc2cccc([N+](=O)[O-])c2)c1C	NOMO-1 viab 105 (no result: YB-1 expression)
Cc1cc(C(=O)Nc2cccc3c2O[C@H](CN(C)Cc2ccc(Cl)c(Cl)c2)[C@H](C)CN([C@@H](C)CO)C3=O)n(C)n1	none
COc1ccc([C@H]2Oc3cc(O)cc(O)c3C(=O)[C@@H]2O)cc1	none
CCC(Sc1nc2ccncc2[nH]1)C(=O)N(CC)CC (configuration not stated)	none (no result: YB-1 expression, NOMO-1 viab, PD-1 reversal)
CCN(CC(=O)Nc1ccc(Cl)c(C(F)(F)F)c1)S(=O)(=O)c1ccc(C)cc1	none (no result: YB-1 expression, PD-1 reversal, U2OS ROS induce)
CCc1oc2ccccc2c1C(=O)c1ccc(OC(C)=O)cc1	NOMO-1 viab 136.5
C[C@H](CO)N1C[C@H](C)[C@@H](CN(C)Cc2ccc(C(=O)Nc3ccccc3N)cc2)Oc2ccc(NS(=O)(=O)c3ccc(Cl)cc3)cc2C1=O	none
COc1cc(/C=C/C(=O)CC(=O)/C=C/c2ccc(O)c(OC)c2)ccc1O	NOMO-1 viab 106.7 (no result: PD-1 reversal)
C[C@H]1CN([C@@H](C)CO)C(=O)Cc2cc(NC(=O)C3CC3)ccc2O[C@H]1CN(C)Cc1ccc(C(=O)Nc2ccccc2N)cc1	NOMO-1 viab 128
COc1ccc(NC(=O)c2ccccc2NC(=O)COc2ccc([N+](=O)[O-])cc2)cc1	none (no result: YB-1 expression)
COc1cc(O)c(C(=O)c2c(C)cc(O)cc2OC)c(O)c1	NOMO-1 viab 121.1
Cc1ccc(S(=O)(=O)Nc2ccc3c(c2)CC(=O)N([C@H](C)CO)C[C@H](C)[C@H](CN(C)Cc2ccc4c(c2)OCO4)O3)cc1	none
C[C@@H]1CCCCO[C@@H](CN(C)C(=O)Nc2ccc(C(F)(F)F)cc2)[C@@H](C)CN([C@H](C)CO)C(=O)c2cc(NC(=O)c3ccccc3)ccc2O1	NOMO-1 viab 91
C[C@@H]1CN([C@@H](C)CO)C(=O)c2cccc(NS(=O)(=O)c3cn(C)cn3)c2O[C@H]1CN(C)Cc1ccc2c(c1)OCO2	U2OS ROS induce 85.9
COc1ccc(OC)c(/C=N/N2C(=O)C3C(C2=O)C2C=CC3C23CC3)c1 (configuration not stated)	none (no result: YB-1 expression, NOMO-1 viab, PD-1 reversal)
COC(=O)COc1cccc(NC(=O)c2ccc(C)cc2)c1	NOMO-1 viab 116 (no result: YB-1 expression, PD-1 reversal, U2OS ROS induce)
Cc1cc(C)c(S(=O)(=O)NC(C)C2C3CC4CC(C3)CC2C4)c(C)c1 (configuration not stated)	none (no result: YB-1 expression, NOMO-1 viab, PD-1 reversal)
OC(COc1ccc(Nc2ccccc2)cc1)COc1ccc(Nc2ccccc2)cc1	NOMO-1 viab 102.7
Cc1ccc(C(=O)Nc2cccc(C(F)(F)F)c2)cc1	none (no result: YB-1 expression, NOMO-1 viab, PD-1 reversal)
Cn1c(-c2nonc2NC(=O)c2ccccc2Br)nc2ccccc21	U2OS ROS induce 102 (no result: YB-1 expression)
C[C@H](CO)N1C[C@H](C)[C@@H](CN(C)Cc2ccc(C(=O)Nc3ccccc3N)cc2)Oc2ccc(NS(=O)(=O)c3ccc(F)cc3)cc2C1=O	none
Cc1cccc(CN(C)C[C@@H]2Oc3ncc(-c4cccc(C(F)(F)F)c4)cc3C(=O)N([C@H](C)CO)C[C@@H]2C)c1	U2OS ROS induce 103.6 (no result: NOMO-1 viab, PD-1 reversal)
C[C@@H]1CN([C@@H](C)CO)C(=O)c2cccc(NC(=O)C3CCCCC3)c2O[C@H]1CN(C)Cc1ccccc1	NOMO-1 viab 96
C[C@H](CO)N1C[C@H](C)[C@@H](CN(C)Cc2ccc(-c3ccccc3)cc2)Oc2ccc(NS(=O)(=O)c3ccc(F)cc3)cc2C1=O	none
N#CCCSc1nnc(-c2ccncc2)n1Cc1ccccc1	none (no result: YB-1 expression)
O=C(CCN1N=C(c2ccccc2)CCC1=O)Nc1cccc(C(F)(F)F)c1	none (no result: YB-1 expression, NOMO-1 viab, PD-1 reversal)
C[C@H]1CN([C@@H](C)CO)C(=O)Cc2cc(NC(=O)Cc3ccccc3)ccc2O[C@@H]1CN(C)CC1CCCCC1	U2OS ROS induce 108
C=C1C(=O)O[C@@H]2/C=C(/CO)CC/C=C(/C)C[C@H](OC(=O)C(C)CO)[C@@H]12 (some centres not stated)	NOMO-1 viab 118, U2OS ROS induce 154
COc1cc2ncnc(Nc3ccc(OCc4ccccc4)cc3)c2cc1OC	none
C[C@@H]1CN([C@H](C)CO)C(=O)c2cccc(NS(=O)(=O)c3ccccc3)c2O[C@@H]1CN(C)Cc1ccc(C(=O)Nc2ccccc2N)cc1	NOMO-1 viab 128.0
C(=NCc1ccco1)c1cn(-c2ccccc2)nc1-c1ccccc1	NOMO-1 viab 105
Cc1cccc(-n2c(N)cc(=O)nc2SCC(=O)N(c2ccccc2)c2ccccc2)c1	none (no result: YB-1 expression)
CN(C(=O)C(Cl)Cl)c1ccc(OC(=O)c2ccco2)cc1	YB-1 expression 3.72
Cc1ccc(S(=O)(=O)Nc2ccc3c(c2)CC(=O)N([C@@H](C)CO)C[C@@H](C)[C@@H](CN(C)Cc2ccc(Oc4ccccc4)cc2)O3)cc1	NOMO-1 viab 114.8
COc1ccc(CN(C)C[C@@H]2OCCCC[C@@H](C)Oc3ccc(NS(=O)(=O)c4ccc(C)cc4)cc3C(=O)N([C@H](C)CO)C[C@@H]2C)cc1	U2OS ROS induce 128
Nc1nc(N(Cc2ccccc2)Cc2ccccc2)nc(C(F)(F)F)n1	NOMO-1 viab 120.1
CC(C)(C)N1C(=O)c2ccccc2C1=O	none
COc1ccc2nc(SCC(=O)Nc3cccc([N+](=O)[O-])c3)[nH]c2c1	none (no result: YB-1 expression)
C[C@H]1CN([C@@H](C)CO)C(=O)c2cccc(NC(=O)Nc3cccc4ccccc34)c2O[C@H]1CN(C)Cc1ccc(Oc2ccccc2)cc1	NOMO-1 viab 93.2
C[C@H](CO)N1C[C@H](C)[C@H](CN(C)C(=O)Nc2ccc(C(F)(F)F)cc2)Oc2c(NC(=O)C3CCCCC3)cccc2C1=O	NOMO-1 viab 94.9
C[C@@H]1CN([C@H](C)CO)C(=O)c2cc(NC(=O)Cc3cn(C)c4ccccc34)ccc2O[C@@H]1CN(C)C(=O)Nc1cccc2ccccc12	NOMO-1 viab 99
O=C1O[C@@H](c2ccccc2)[C@@H](c2ccccc2)N2[C@@H](c3ccc(OCCO)cc3)[C@]3(C(=O)Nc4ccccc43)[C@@H](C(=O)NC[C@H](O)c3ccccc3)[C@H]12	U2OS ROS induce 103 (no result: NOMO-1 viab, PD-1 reversal)
COc1ccc(NC(=O)N(C)C[C@@H]2OCCCC[C@@H](C)Oc3ccc(NC(=O)Nc4ccc5c(c4)OCO5)cc3C(=O)N([C@H](C)CO)C[C@@H]2C)cc1	U2OS ROS induce 118
